Where “and” joins values, the source holds several entries; their conditions need not be identical. Equal entries are not always repeated. The whole screen tested about 16,000 compounds, of which about 5,800 (36%) were called active. About 23% were inconclusive and are not listed. The call rests on the fitted dose curve; in most records, active means well fitted curve in the direction sought with a large enough effect; inconclusive means small, poorly fitted or top-dose-only effect, or effect the other way; inactive means no such curve, though single readings can be large or run the other way. The list shows a part of the results. More than one record can exist for a structure, and the calls need not agree.
Target: Cytochrome P450 2C19 (Homo sapiens) (UniProt P33261)
Experiment: Cytochrome panel assay with activity outcomes
Conditions: recombinant CYP, pro-luciferin dealkylation, luminescence, p450-cyp2c19; series mostly up to 57.1 µM
On the % scale 0 is the no-effect control and ±100 the full control effect.

Cytochrome P450 2C19 (Homo sapiens), sequence (P33261 whole entry, looked up): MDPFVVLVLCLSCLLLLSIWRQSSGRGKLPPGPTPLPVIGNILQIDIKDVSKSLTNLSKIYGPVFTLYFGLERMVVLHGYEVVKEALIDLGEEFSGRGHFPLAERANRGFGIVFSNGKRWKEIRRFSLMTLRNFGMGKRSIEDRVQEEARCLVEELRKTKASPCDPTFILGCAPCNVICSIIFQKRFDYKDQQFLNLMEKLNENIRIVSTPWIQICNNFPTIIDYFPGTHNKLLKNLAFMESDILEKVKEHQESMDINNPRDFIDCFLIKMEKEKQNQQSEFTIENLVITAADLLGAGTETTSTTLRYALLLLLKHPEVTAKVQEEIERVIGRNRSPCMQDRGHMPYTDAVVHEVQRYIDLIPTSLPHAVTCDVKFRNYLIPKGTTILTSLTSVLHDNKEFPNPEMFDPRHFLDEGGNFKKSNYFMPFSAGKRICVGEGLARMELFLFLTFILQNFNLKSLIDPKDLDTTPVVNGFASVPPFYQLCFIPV

| SMILES | AC50 | activity, negative = inhibition |
| --- | --- | --- |
| CC(C)NP(=O)(NC(C)C)OP(=O)(NC(C)C)NC(C)C | inactive | – |
| C[C@@]12CCC(=O)C=C1C=C[C@H]1[C@H]3CC[C@](O)(CCC(=O)O)[C@]3(C)CC[C@@H]12 | inactive | – |
| CNC(C)(C)Cc1ccccc1 | inactive | – |
| O=NN(Cc1ccc(Cl)cc1)[C@@H](C(=O)O)c1ccccc1 | 398 nM (active) | – |
| C/C=C1\C[C@H](C)[C@@](O)(CO)C(=O)OCC2=CCN3CC[C@@H](OC1=O)[C@@H]23 | inactive | – |
| NC[C@H](O)c1ccc(O)cc1 | inactive | – |
| CC(O)(CS(=O)(=O)c1cccc(C(F)(F)F)c1)C(=O)Nc1ccc(C(F)(F)F)cc1 (stereo not given) | 794 nM (active) | – |
| CC1=C(O)C(=O)[C@H]2O[C@@H]2C1=O | 158 nM (active) | – |
| COc1cc(C[C@H](C)N)c(OC)cc1I | inactive | – |
| O=C(CNS(=O)(=O)c1cccs1)N1CCC2(CC1)OCCO2 | 7080 nM (active) | – |
| [N-]=[N+]=NCC(=O)c1c[nH]c(=O)[nH]c1=O | – | 30.9% [at 11.4 µM] (inactive) |
| Cc1ccc(S(=O)(=O)O[C@H]2CN3CCC2CC3)cc1 | – | 21.1% [at 11.4 µM] (inactive) |
| CC(=O)N1CCC2(CC1)CC(=O)c1cc(OCC(=O)N3CCN(C)CC3)ccc1O2 | inactive | – |
| CC[C@@H](CO)Nc1nc(NCc2ccccc2)c2ncn(C(C)C)c2n1 | inactive | – |
| CC(O)(CS(=O)(=O)c1cccc(C(F)(F)F)c1)C(=O)Nc1cccc(C(F)(F)F)c1 (stereo not given) | 2510 nM (active) | – |
| CN[C@H](Cc1ccccc1)c1cccc(OC)c1O | 2000 nM (active) | – |
| C[C@H]1CN(C2CCC(C#N)(c3ccc(F)cc3)CC2)CC[C@@]1(C(=O)O)c1ccccc1 (stereo not given in full) | inactive | – |
| CC(C)N(CC[C@@](C(N)=O)(c1ccccc1)c1ccccn1)C(C)C | inactive | – |
| Cc1ncsc1CCCl | 7940 nM (active) | – |
| NC(N)=Nc1ccc2[nH]c3c(c2c1)C[C@]1(O)[C@@H]2Cc4ccc(O)c5c4[C@]1(CCN2CC1CC1)[C@@H]3O5 | inactive | – |
| COc1cc2c(cc1OC)[C@@H]1C(=O)c3ccc4c(c3O[C@@H]1CO2)C=CC(C)(C)O4 | 5010 nM (active) | – |
| C[C@H](N)Cc1c[nH]c2ccc(OCc3cccs3)cc12 | inactive | – |
| C[N+]1([O-])[C@@H]2CC[C@H]1CC(OC(=O)[C@@H](CO)c1ccccc1)C2 (stereo not given in full) | inactive | – |
| NN=C(N)N | inactive | – |

| SMILES | AC50 | activity, negative = inhibition |
| --- | --- | --- |
| C(=NC12CN3CN(CN(C3)C1)C2)c1cccs1 | inactive | – |
| CC(C)CN1CC[C@@]2(CCCN(C(=O)Oc3ccccc3)C2)C1 | inactive | – |
| O=C(O)c1cc[c]([Hg][S]c2ncnc3nc[nH]c23)cc1 | 631 nM (active) | – |
| CN1[C@@H](CC(=O)c2ccccc2)CCC[C@@H]1C[C@@H](O)c1ccccc1 | inactive | – |
| CC[C@H](C(=O)[C@H](C)[C@H](O)[C@H](C)CCc1ccc(C)c(O)c1C(=O)O)[C@H]1O[C@](CC)([C@@H]2CC[C@@](O)(CC)[C@H](C)O2)C[C@H]1C | inactive | – |
| c1ccc(C2CC2)c(OCC2=NCCN2)c1 | inactive | – |
| O=C(O)Cc1cnc[nH]1 | inactive | – |
| C=C[C@H]1CN2CC[C@@H]1C[C@H]2[C@@H](O)c1ccnc2ccccc12 | inactive | – |
| C=CCN1CC[C@]23c4c5ccc(O)c4O[C@@H]2/C(=N/NC(=O)c2ccccc2)CC[C@@]3(O)[C@H]1C5 | inactive | – |
| NS(=O)(=O)C[C-]1C=C[CH]([Sb-]([Cl])([Cl])([Cl])([Cl])[Cl])C=C1.c1ccncc1 (stereo not given) | – | 12.8% [at 11.4 µM] (inactive) |
| C[C@H](N)c1cccc(Cl)c1Cl | inactive | – |
| CC[N@+]1(C)CCC[C@@H](OC(=O)C(O)(c2ccccc2)c2ccccc2)C1 | inactive | – |
| Nc1ncnc2c1ncn2[C@@H]1O[C@@H](COP(=O)(O)CP(=O)(O)OP(=O)(O)O)[C@H](O)[C@@H]1O | inactive | – |
| c1ccc2c(c1)-c1ccccc1C2N1CC2CCC(CC2)C1 | – | -44.5% [at 11.4 µM] (inactive) |
| COc1ccc(CNC(=O)/C=C\c2ccc3[nH]cc(CCN(C)C)c3c2)cc1 | inactive | – |
| COC1=C[C@H]2C3=C([C@H]2C1=O)[C@H](NC(C)=O)CCc1cc(OC)c(OC)c(OC)c13 | inactive | – |
| N#Cc1ccc(CN2CCCC3(CCN(C(=O)Oc4ccccc4)CC3)C2)cc1 | inactive | – |
| COC1(CS(=O)c2ccccc2)CCN(CCc2c[nH]c3ccc(F)cc23)CC1 (stereo not given) | inactive | – |
| CC1(C)CCC(C)(C)c2c1ccc(O)c2Cc1c(O)ccc2c1C(C)(C)CCC2(C)C | – | -38.9% [at 11.4 µM] (inactive) |
| O=[As](O)(O)c1ccc(N=Nc2ccc(O)cc2)cc1 | – | -12.7% [at 11.4 µM] (inactive) |
| CC(O)(CS(=O)(=O)c1ccccc1)C(=O)Nc1cccc(C(F)(F)F)c1 (stereo not given) | 2240 nM (active) | – |
| C[C@H](Br)CN(C[C@H](C)Br)c1ccc2c(c1)Cc1ccccc1-2 | 2510 nM (active) | – |
| CCOC(=O)c1c(NC(=O)C(c2ccccc2)c2ccccc2)sc2c1C1CCN2CC1 | 3550 nM (active) | – |
| C[N+]1(C)CCO[C@@](O)(c2ccc(-c3ccc([C@]4(O)C[N+](C)(C)CCO4)cc3)cc2)C1 | inactive | – |

| SMILES | AC50 | activity, negative = inhibition |
| --- | --- | --- |
| COc1ccc(OC)c([C@H](O)[C@H](C)N)c1 | inactive | – |
| COC(=O)N1CCC2(CCN(CC(C)C)CC2)CC1 | inactive | – |
| c1ccc(N2CC[C@@]3(CCCNC3)C2)cc1 | inactive | – |
| CN1CCc2cccc(Cl)c2CC1 | inactive | – |
| C=C(C)[C@H]1Cc2c(ccc3c2O[C@H]2COc4cc(OC)c(OC)cc4[C@@H]2C3=O)O1 | 2510 nM (active) | – |
| CCCN(CCC)[C@H]1CCc2c(F)ccc(O)c2C1 | inactive | – |
| C=C1[C@@H]2C[C@@]3([C@H]1O)[C@H]1C[C@@H]4[C@@]5(C)CC[C@H](O)[C@]4([C@H]1N(CC)C5)[C@H]3C[C@H]2O | inactive | – |
| COC(=O)c1cc2c(cn1)[nH]c1ccccc12 | 3980 nM (active) | – |
| CCOP(=O)(OCC)c1nc(/C=C/c2ccccc2)oc1NCc1ccccc1 | 2240 nM (active) | – |
| CCN(CC)C(=O)N[C@@H]1C[C@H]2c3cccc4[nH]cc(c34)C[C@@H]2N(C)C1 | inactive | – |
| COc1cccc2c1[C@H](CO)N1[C@H](C#N)[C@@H]3C[C@H](C(=O)O)[C@@H]([C@@H]1C2)N3C | – | 11.2% [at 11.4 µM] (inactive) |
| O=C(O)CNC(=O)[C@@H](CS)Cc1ccccc1 | inactive | – |
| O=C(Oc1ccc([N+](=O)[O-])cc1)N1CCC(N2CCCCC2)CC1 | inactive | – |
| CS(=N)(=O)CC[C@H](N)P(=O)(O)O (stereo not given in full) | – | 2.48% [at 11.4 µM] (inactive) |
| CC(C)Oc1cccnc1N(C)C1CCN(Cc2ccccc2)CC1 | inactive | – |
| CC1=NN=C(c2ccc(N)cc2)c2cc3c(cc2C1)OCO3 | inactive and 7.94 µM (active) | – |
| Nc1nc2ccc(Cl)cc2c2nc(-c3ccco3)nn12 | inactive | – |
| O=P(Nc1ccccc1)(Nc1ccccc1)Oc1cccc(Cl)c1 | 5010 nM (active) | – |
| NNC(N)=O | inactive | – |
| C[N+]1(C)C2CC(OC(=O)C(CO)c3ccccc3)CC1[C@@H]1O[C@H]21 (stereo not given in full) | inactive | – |
| O=c1c2ccccc2c2ccccc2c(=O)n1-c1cc2c3ccccc3ccc2c2ccccc12 | 158 nM (active) | – |
| C[C@]12N[C@H](Cc3ccccc31)c1ccccc12 | inactive | – |
| C[C@H](CN(C)C)C(C#N)(c1ccccc1)c1ccccc1 | – | 31.1% [at 11.4 µM] (inactive) |
| CC(C)C[C@H]1C(=O)N2CCC[C@@H]2[C@]2(O)O[C@](NC(=O)[C@H]3C=C4c5cccc6[nH]c(Br)c(c56)C[C@H]4N(C)C3)(C(C)C)C(=O)N12 | inactive | – |

| SMILES | AC50 | activity, negative = inhibition |
| --- | --- | --- |
| CNC[C@H](O)c1ccc(O)c(OC)c1 | – | 19.3% [at 25.6 µM] (inactive) |
| C=CCO[C@@H](Cn1ccnc1)c1ccc(Cl)cc1Cl | 10 nM (active) | – |
| C[C@@H]1O[C@H](O[C@H]2C[C@@H](O)[C@@]3(CO)[C@H]4[C@@H](O)C[C@]5(C)[C@@H](C6=CC(=O)OC6)CC[C@]5(O)[C@H]4CC[C@]3(O)C2)[C@@H](O)[C@H](O)[C@@H]1O | inactive | – |
| COCCCn1c(N)c(C(=O)Nc2sc3c(c2C(=O)OC)CCCC3)c2nc3ccccc3nc21 | 3550 nM (active) | – |
| COc1ccc2c(c1O)-c1c(OC)c(OC)cc3c1[C@H](C2)N(C)CC3 | – | -24.7% [at 25.6 µM] (inactive) |
| N[C@H](CCCP(=O)(O)O)C(=O)O | inactive | – |
| O=C(Cn1ncc2ccsc2c1=O)N1CCC2(CC1)OCCO2 | 22400 nM (active) | – |
| Cc1ccccc1OCCN=Cc1c(O)n(C)c(=O)n(C)c1=O | 10000 nM (active) | – |
| N#CCCN | inactive | – |
| C[N+]1([O-])[C@@H]2CC(OC(=O)[C@@H](CO)c3ccccc3)C[C@@H]1[C@H]1O[C@H]12 (stereo not given in full) | inactive | – |
| CC(N)Cc1ccccc1Sc1ccc(O)cc1 (stereo not given) | 15800 nM (active) | – |
| CC1=CC(=O)C2=C(C)C[C@@H](O)[C@@H]3[C@@H](OC(=O)[C@H]3C)[C@H]12 | inactive | – |
| c1ccc2c(c1)OC[C@@H](C1=NCCN1)O2 | inactive and 7.94 µM (active) | – |
| CNC(C)Cc1ccccc1Sc1ccc(O)cc1 (stereo not given) | 10000 nM (active) | – |
| CCCN1CCC[C@@H]2Cc3[nH]ncc3C[C@H]21 | inactive | – |
| CN1CCCC2(CCN(C(=O)c3ccncc3)CC2)C1 | inactive | – |
| O=c1[nH]cnc2[nH]cc(CN3CCCCC3)c12 | – | 39.9% [at 11.4 µM] (inactive) |
| O=C(CNS(=O)(=O)c1ccc(Br)s1)N1CCC2(CC1)OCCO2 | 2820 nM (active) | – |
| CCN1C[C@]2(COC(=O)c3ccccc3N3C(=O)C[C@H](C)C3=O)CC[C@H](OC)[C@@]34[C@@H]5C[C@H]6[C@H](OC)[C@H]5[C@](O)(C[C@@H]6OC)[C@@](O)([C@@H](OC)[C@@H]23)[C@@H]14 | inactive | – |
| O=C(OC1CCN(CCCl)CC1)C(c1ccccc1)c1ccccc1 | inactive | – |
| CC(=O)c1ccc2c(c1)N(CCCN(C)C)c1ccccc1S2 | inactive | – |
| C[C@]12CCC3c4ccc(OCC(=O)O)cc4CCC3C1CCC2=O (stereo not given in full) | – | 29.2% [at 11.4 µM] (inactive) |
| C#CCN[C@@H](C)Cc1ccccc1 | inactive | – |

Reference: PubChem BioAssay AID1851 (National Center for Advancing Translational Sciences (NCATS), 2009)
